Screens from PubChem BioAssay.
Sampled rows, rich in hits. Any-hit rate of the full collection: about 3.9%.
HTT promoter inh – inhibits huntingtin promoter activity; 48,000 compounds, 0.93% hits; Potency, µM (titrated, usually from 57.5 µM), usual class: inhibitors; HEK293 HTT promoter firefly luciferase reporter, 24 h; also: nearly all actives have a fitted effect of over 50% in size
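Firefly luciferase signal from promoter-reporter HEK293 cells was scaled between vehicle (0%) and zero RLU (-100%). Compounds were tested at final concentrations of up to 57.5 uM over 24 h at 37 degrees C. PTC124 at 50 uM final served as control inhibitor.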
p53null 32C kill – selectivity test: cytotoxicity in p53 null cells, permissive temperature; H1299-neo p53 null cells, ATP luminescence, 24 h, 32C; Potency, µM (doses to about 46.1 µM), usual class: cytotoxic; 55,000 compounds, 0.62% hits; also: nearly all actives have a fitted effect of over 55% in size
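Overnight 37C seeding (600 cells/well) of H1299-neo preceded a 24 hr, 32C exposure to compounds up to 46 uM. ATP levels, read by luminescence after 20 min at RT, indicated surviving cells.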
p53null 39C kill – p53 null cell cytotoxicity, nonpermissive temperature; H1299 p53-null (neo) cells, 39C, ATPlite viability, 24 h; Potency, µM (series often up to 46.1 µM), hits mostly cytotoxic; 55,000 compounds, 0.97% hits; AID 904; also: nearly all actives have a fitted effect of over 50% in size
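Cells seeded at 600/well, 37C overnight. Compound added (up to 46 uM), plates shifted to 39C for 24 hr. ATPlite added, luminescence read after 20 min at room temperature.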
HTT-AS promoter – activates huntingtin-antisense promoter activity; HEK293 HTT-AS promoter firefly luciferase reporter, 24 h; response scale: percent change from vehicle, -100% = no light; Potency, µM (series often up to 57.5 µM), actives largely listed as activators; 48,000 compounds, 0.24% hits; also: nearly all actives have a fitted effect of over 55% in size
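Quantitative HTS used concentration series of up to 57.5 uM final on HEK293 luciferase reporter cells, 24 h at 37 degrees C. Readout was Dual-Glo firefly luminescence.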
DRV1 agonist – agonists of human resolvin D1 receptor DRV1 (GPR32); O75388; CHO-K1 GPR32 beta-arrestin PathHunter luminescence, 90 min; zero percent set by DMSO-only wells; activation, % at 76.9 µM; 48,000 compounds, 2.5% hits;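 active = activation of at least 60% and not above a set upper limit, about 1 call in 100 departs from these limits; inconclusive = activation of 40% to 60%, or above that upper limit; inactive = activation under 40%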
Target sequence (O75388 whole entry, looked up): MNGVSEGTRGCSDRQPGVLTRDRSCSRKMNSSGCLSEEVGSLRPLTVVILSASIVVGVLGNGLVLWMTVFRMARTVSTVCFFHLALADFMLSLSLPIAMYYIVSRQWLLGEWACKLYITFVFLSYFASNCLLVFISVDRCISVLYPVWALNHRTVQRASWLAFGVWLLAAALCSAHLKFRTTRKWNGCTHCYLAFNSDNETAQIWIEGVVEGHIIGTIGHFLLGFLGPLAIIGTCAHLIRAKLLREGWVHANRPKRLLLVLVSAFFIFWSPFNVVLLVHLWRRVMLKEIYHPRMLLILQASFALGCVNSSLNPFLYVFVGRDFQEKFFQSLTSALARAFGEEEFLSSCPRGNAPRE
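Using DMSO wells as EC0, agonist-induced signal was taken as chemiluminescence from beta-Gal reconstituted upon beta-arrestin recruitment to GPR32 in CHO-K1 cells after 90 min compound treatment.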
Numbers stand for hits; . = inactive; ? = inconclusive; / = no result shown. Unless noted, calls follow the shape of the dose curve; as a rule, active = well fitted curve in the direction sought with a large enough effect; inconclusive = small, poorly fitted or top-dose-only effect, or another doubt; inactive = no such curve, though single readings can be large; an effect the other way counts as inactive or inconclusive.

SMILES | HTT promoter inh | p53null 32C kill | p53null 39C kill | HTT-AS promoter | DRV1 agonist
O=C(CN(c1ccc(Cl)c(C(F)(F)F)c1)S(=O)(=O)c1ccccc1)Nc1cccnc1 | . | . | . | . | .
O=C(Nc1nc2ccc(F)cc2s1)c1nc(S(=O)(=O)Cc2ccccc2)ncc1Cl | ? | . | ? | . | 91
O=C1NC(O)CCN1[C@@H]1O[C@H](CO)[C@H](O)[C@H]1O (some centres not stated) | . | / | / | . | /
O=C(CN(c1cccc(C(F)(F)F)c1)S(=O)(=O)c1ccccc1)Nc1cccc(Cl)c1 | 28.2µM | . | ? | . | .
Cc1nc(-c2cccc(F)c2)sc1CCNC(=O)Cc1ccc(F)cc1 | . | . | . | . | 88.1
Cc1ccc(C(=O)Nc2ccc(Br)cc2)cc1S(=O)(=O)N1CCOCC1 | 20µM | . | . | . | ?
COc1ccccc1OC(C)C(=O)N1CCC(c2nc3ccccc3s2)CC1 (configuration not stated) | ? | . | . | . | 84.8
CCOc1ccc(Nc2ncnc3c2nc2n3CCCCC2)cc1 | ? | . | . | . | 85
Cc1ccc(NC(=O)CSc2nc(C)c(Cc3ccccc3)c(=O)[nH]2)cc1C | . | . | . | . | .
COc1cc(=C2C=c3ccccc3=N2)[nH]c1=Cc1[nH]c(C)cc1C | ? | / | / | . | /
OC[C@H]1O[C@@H](Oc2cc(O)cc(C=Cc3ccc(O)cc3)c2)[C@H](O)[C@@H](O)[C@H]1O | . | / | / | . | /
Cc1ccc2nc(-c3c[nH]c4ccccc34)c(Nc3ccccc3C)n2c1 | . | . | ? | . | .
CC1CCCCN1CCCOC(=O)c1ccc(OC2CCCCC2)cc1 (configuration not stated) | . | / | / | . | ?
C[C@]12CC[C@@H]3c4ccc(O)cc4CC[C@H]3[C@H]1CC[C@H]2O | . | / | / | . | /
C[C@H](NC(=O)C(=O)Nc1ccccc1C(C)(C)C)C(=O)N[C@@H](CC(=O)O)C(=O)COc1c(F)c(F)cc(F)c1F | ? | / | / | . | /
O=C(NCc1ccccc1)c1cc2sccc2n1Cc1ccc(Cl)cc1 | . | . | . | . | .
Cc1nc2ccccc2c(=O)n1-c1ccc(NC(=O)C(F)(F)F)cc1 | . | . | . | . | .
Cc1ccccc1Cn1nnc2c(=O)[nH]c(C3CCCN(C(=O)c4ccc(C(C)(C)C)cc4)C3)nc21 (configuration not stated) | ? | . | ? | . | .
CCc1ccccc1NC(=O)c1ccc2[nH]c(C)c(C)c2c1 | . | . | . | 8.9µM | .
Cc1cc(-c2ccc(C)c(S(=O)(=O)Nc3ccccc3C(F)(F)F)c2)on1 | ? | ? | 11µM | . | .
Cc1cc(OCCCn2c(CCNC(=O)C3CCCCC3)nc3ccccc32)ccc1Cl | ? | ? | 25.1µM | . | .
O=C(Nc1ccc(F)cc1)c1ccc2c(c1)NC(=O)c1ccccc1S2 | / | ? | . | / | 76.0
Cc1ccccc1Nc1c(-c2cccc(N(C)C)c2)nc2ccc(Br)cn12 | . | . | . | 11.2µM | .
O=C(Nc1ccccc1)Nc1ccc(-c2ccc(C(=O)[C@H]3CCC[C@H]3C(=O)O)cc2)cc1 | . | / | / | . | /
N=c1n(CCO)c2ccccc2n1CCOc1ccc(F)cc1 | / | . | . | / | .
O=C(NCC1CN(c2ccc(N3CCOCC3=O)cc2)C(=O)O1)c1ccc(Cl)s1 (configuration not stated) | . | / | / | . | ?
COc1ccc(Nc2ncnc3c2nc2n3CCCCC2)cc1 | . | ? | ? | ? | 77
CC(C)c1ccccc1NC(=O)CSc1nnc(COc2ccccc2Cl)o1 | . | . | . | . | 87
O=C(CC1(O)C(=O)N(CCc2ccccc2)c2ccc(Br)cc21)c1ccccc1O (configuration not stated) | ? | . | ? | . | .
